Rows were chosen to be rich in hits. Some 3.9% of all compounds tested hit in one or more screens of this group.
BoNT-A LC inh2: inhibitors of Botulinum neurotoxin A light chain protease; multiplex microsphere protease substrate cleavage, flow cytometry; inhibition, % at 10 µM; actives 0.17% (n = 360,000); further: plate controls were buffer without enzyme for full effect and enzyme alone for no effect
SARS 3CLpro inh: SARS-CoV 3CLpro protease inhibition. P0C6X7. recombinant SARS-CoV 3CLpro, quenched FRET peptide cleavage. inhibition, % at 6 µM. actives 0.14% (n = 290,000). AID 1706; in the data active means inhibition above about 12%
CCHF vOTU inh: blocks the CCHF virus ovarian tumor domain protease; CCHFV vOTU protease, Pep-AMC fluorescence; inhibition, % at 11.5 µM; actives 0.55% (n = 370,000); AID 651958; in the data active means inhibition above about 30%; further: 0% = vehicle wells with enzyme and 100% = no enzyme wells
Bead autofluor: flagged as autofluorescent in microsphere protease counterscreen | fluorescence intensity (concentration not given with the values) | compound autofluorescence counterscreen, microsphere flow cytometry; hits give high values | AID 624483 | actives 3.1% (n = 360,000); in the data active means fluorescence intensity above about 16000; inconclusive means no clear call, values can overlap the other calls
Anthrax LF inh2: blocks Bacillus anthracis lethal factor protease; P15917; actives 0.12% (n = 360,000); multiplex microsphere protease cleavage assay, LF; inhibition, % at 10 µM; AID 588501; further: plate controls were buffer without enzyme for full effect and enzyme alone for no effect
Target sequence (P15917 whole entry, looked up): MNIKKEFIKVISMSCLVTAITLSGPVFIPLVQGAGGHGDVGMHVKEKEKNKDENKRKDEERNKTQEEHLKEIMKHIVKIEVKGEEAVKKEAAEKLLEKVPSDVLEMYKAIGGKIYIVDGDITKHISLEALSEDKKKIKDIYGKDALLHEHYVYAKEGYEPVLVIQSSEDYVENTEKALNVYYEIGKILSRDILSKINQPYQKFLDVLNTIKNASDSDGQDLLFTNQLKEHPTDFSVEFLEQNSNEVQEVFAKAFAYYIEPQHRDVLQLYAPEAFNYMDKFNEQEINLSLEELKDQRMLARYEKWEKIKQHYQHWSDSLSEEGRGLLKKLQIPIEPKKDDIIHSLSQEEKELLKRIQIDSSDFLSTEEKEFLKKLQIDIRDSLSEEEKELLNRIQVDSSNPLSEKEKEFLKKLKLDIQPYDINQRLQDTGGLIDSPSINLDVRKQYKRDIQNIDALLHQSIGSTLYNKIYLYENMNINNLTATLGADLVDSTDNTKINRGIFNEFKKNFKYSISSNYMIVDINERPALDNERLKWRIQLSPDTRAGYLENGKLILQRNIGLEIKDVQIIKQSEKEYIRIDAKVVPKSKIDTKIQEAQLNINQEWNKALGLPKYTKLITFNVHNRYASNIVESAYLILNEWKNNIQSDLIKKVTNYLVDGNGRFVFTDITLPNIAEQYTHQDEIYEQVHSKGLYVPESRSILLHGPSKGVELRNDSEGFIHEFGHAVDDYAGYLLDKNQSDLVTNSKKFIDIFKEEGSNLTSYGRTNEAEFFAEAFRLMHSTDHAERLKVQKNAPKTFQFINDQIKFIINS
BoNT-F LC inh: BoNT F light chain protease inhibition; Multiplex microsphere protease cleavage assay, flow cytometry; inhibition, % at 10 µM; actives 0.22% (n = 360,000); in the data active means inhibition above about 35%, passing the limit was not always enough; inconclusive means no clear call, values can overlap the other calls; further: plate controls were buffer without enzyme for full effect and enzyme alone for no effect
Starred values were filed as active, the others as inactive; ? = inconclusive; · = no result shown. Unless noted, no stated cut-off is given here; in the data, active means inhibition above about 30%; inconclusive means no clear call, values can overlap the other calls; inactive means below that.

SMILES	BoNT-A LC inh2	SARS 3CLpro inh	CCHF vOTU inh	Bead autofluor	Anthrax LF inh2	BoNT-F LC inh
CCOC(=O)N1CCC(NC(=O)CCc2c(C)nc3ncnn3c2C)CC1	?	-2.1	-5.7	22017*	-0.6	0.7
CCc1cccc2c1NC1(CCCC1)CC2C (centres undefined)	?	-1.7	1.5	3556	?	?
CCCCOc1ccc(C(=O)Nn2cnnc2)cc1	?	2.1	7.6	23869*	-5.1	0.1
O=C(NCc1ccco1)c1cc(-c2ccc(Cl)cc2)on1	0.8	-0.5	-15.0	22771*	-1.3	1.2
Cc1c(CCC(=O)NCCCn2ccnc2)c(=O)oc2cc3oc4c(c3cc12)CCCC4	0.1	-3.8	15.0	4022	-6.3	-1.2
O=C(NCCCn1ccnc1)c1cc2c(s1)CCCCC2	-5.4	1.7	-5.5	25451*	0.1	-8.8
CC(C)C(=O)Nc1ccc2oc(-c3cc(F)c(F)cc3Cl)nc2c1	-1.0	0.3	9.2	24150*	0.8	0.0
CCOC(=O)c1[nH]c(C)c(C(=O)N2CCN(c3cccc(Cl)c3)CC2)c1C	2.1	-1.8	-13.8	19964*	0.1	1.4
CCC(=O)n1nc(-c2ccccc2)nc1SCC(=O)Nc1ccc(C)cc1	-1.4	4.0	7.0	21542*	-0.6	-2.8
CNc1c([N+](=O)[O-])cnn1-c1ccccc1F	-0.8	3.1	23.3	4313	3.3	-2.6
CSc1nc2ccc(Cl)cc2[nH]1	5.1	-1.2	-13.5	20323*	-9.0	8.8
O=C(COc1ccccc1)n1nc(-c2ccc(Cl)cc2)nc1NCc1ccco1	0.1	3.5	6.8	21640*	-13.5	-2.9
CC(C)c1cc(C(C)C)c(S(=O)(=O)N2CCC(c3cn4ccccc4n3)CC2)c(C(C)C)c1	·	·	16.2	·	·	·
CC(C)(C)c1ccc(-c2n[nH]c(=S)n2C2CCCC2)cc1	?	-0.4	3.2	22762*	-3.7	0.0
CC1(C)CC(CC(=O)Nc2ccccn2)C(=O)O1 (centres undefined)	-0.8	-0.8	1.9	23618*	0.4	-0.6
O=C(N/N=C/c1ccccc1[N+](=O)[O-])c1ccc2nc[nH]c2c1	1.1	2.4	0.7	4316	?	48.9*
Cc1ccc(S(=O)(=O)O)c(C)c1N1CCCC1=O	-3.1	-3.4	-1.6	20761*	2.0	-5.6
Cc1occc1-c1nnc(SCc2nc3ccccc3c(=O)n2CC#N)n1C	-0.1	1.1	2.9	23590*	-1.4	-4.7
N#Cc1ccc(CSc2nnc(-c3ccccn3)n2-c2ccccc2)cc1	-0.3	-0.6	1.8	2869	-3.0	-2.9
CN1CC(c2ccc(Cl)c(Cl)c2)[C@@]2(COc3ccccc3C2=O)[C@@]12C(=O)Nc1ccccc12 (some centres undefined)	-1.2	-4.6	-4.5	20876*	-1.9	-3.7
O=c1oc2c(CN3CCCCC3)c(O)ccc2cc1-c1nc2ccccc2[nH]1	13.6	·	-24.7	18384*	0.2	15.0
CN1C(=O)C2C=CC1C1C(=O)N(c3ccccc3)C(=O)C21 (centres undefined)	1.8	-1.6	3.4	21330*	-6.6	3.7
S=C(NCCc1ccccc1)N1Cc2cc(-c3ccccc3)ccc2-n2nncc2C1	5.0	·	5.5	5567	11.5	5.8
C#Cc1ccc(CN2CCN(CCCc3ccccc3)C(CCO)C2)cc1 (centres undefined)	·	-4.4	-9.4	·	·	·
Cc1nn(-c2ccccc2)c2c1C1(C(=O)N3c4c(cccc41)C(C)CC3(C)C)C(C#N)=C(N)O2 (centres undefined)	2.2	4.3	15.7	22394*	-1.3	0.0
SMILES	BoNT-A LC inh2	SARS 3CLpro inh	CCHF vOTU inh	Bead autofluor	Anthrax LF inh2	BoNT-F LC inh
CCOC(=O)N/N=C\c1ccc(-c2cccc(C(F)(F)F)c2)o1	-0.4	1.2	18.9	2651	-0.8	-4.6
CCCCCOC(=O)c1c(N)n(CCOC)c2nc3ccccc3nc12	0.6	-0.5	-178.6	20661*	0.8	-1.7
Cc1c(NC(=O)COc2ccc3ccccc3c2)c(=O)n(-c2ccccc2)n1C	·	-3.4	-13.0	·	·	·
Cc1cc(C)n(-c2c(C)[nH]c3ccccc23)n1	0.7	1.4	-4.2	4393	-10.2	-17.9
O=S(=O)(NCc1ccco1)c1ccc(S(=O)(=O)N2CCCCC2)cc1	-1.4	2.0	·	23145*	-5.9	-3.8
COC(=O)C1CCN(S(=O)(=O)c2ccc(OC)cc2)CC1	-2.2	1.0	-1.5	24359*	0.6	-4.2
Cc1ccc(S(=O)(=O)C(C#N)c2nc3ccccc3nc2N2CC(C)OC(C)C2)cc1C (centres undefined)	0.0	8.6	5.1	17403*	3.1	-4.2
CCOc1cc(C2C3=C(CCCC3=O)Nc3nc(C(=O)OC)nn32)ccc1OC (centres undefined)	1.0	5.3	18.0	22585*	-1.0	1.0
O=C(CNC(=O)C12CC3CC(CC(C3)C1)C2)N1CCCC(C(F)(F)F)C1 (centres undefined)	-0.1	·	-6.1	3966	-3.6	-4.9
COc1c(OC(C)=O)ccc(/C=C/c2ccc3ccccc3n2)c1[N+](=O)[O-]	-1.4	4.6	17.8	23285*	0.7	-5.6
Cc1ccc(NC(=O)CN2C(=O)NC(C)(c3ccc(Cl)cc3)C2=O)cc1S(=O)(=O)N1CCOCC1 (centres undefined)	-0.4	7.4	-15.3	2568	-0.6	-4.0
CC1=NN(C(=O)c2ccc(C)o2)C(O)(c2ccccc2)C1 (centres undefined)	0.8	-2.8	5.1	10337	0.6	-0.4
COc1ccc(N(CC(=O)NCCc2ccccc2)C(=O)CCC(=O)Nc2nccs2)c(OC)c1	0.6	1.4	15.0	3788	-5.5	21.9
CCOC(=O)c1ccc(NC(=O)NC(C)C2CCCO2)cc1 (centres undefined)	2.6	-3.7	1.1	21999*	-0.8	3.7
O=C(Cc1ccccc1[N+](=O)[O-])NC1CC2CCC1C2 (centres undefined)	·	1.0	1.0	·	·	·
Cc1nc(NC(=O)c2ccccc2)sc1-c1csc(NCc2ccccc2)n1	0.4	7.1	6.7	2503	-3.4	3.3
O=C(c1ccco1)n1nc(-c2ccc(Cl)cc2)nc1NCc1ccco1	0.1	1.0	-3.6	5262	1.5	6.5
COc1cccc(N=c2oc3ccccc3cc2-c2nc3ccccc3[nH]2)c1	0.9	-1.4	-3.5	?	1.3	53.8*
C=CCOc1ccc(Cl)cc1-c1noc(-c2csc([C@H]3C[C@H](O)[C@@H](CO)O3)n2)n1	-0.1	·	5.7	3916	1.2	-8.4
CCCN(CC(=O)Nc1cc(C)on1)CC(=O)Nc1ccccc1C	0.4	·	-4.0	3962	2.1	-2.4
O=C(CC(CC(=O)c1ccccc1)c1ccccc1)c1ccccc1	1.4	3.2	12.3	3836	15.5	-17.5
O=S(=O)(c1ccccc1)c1ncc(C(F)(F)F)cc1Cl	0.4	-0.4	17.1	3638	-3.6	-4.3
FC(F)(F)c1cc(C(F)(F)F)c2ccc(N3CCN(c4ncccn4)CC3)nc2n1	-4.2	1.4	-10.7	23511*	-6.0	-4.4
CCc1ccc(-c2nc(CS(=O)CC(=O)NCc3ccccc3)c(C)o2)cc1 (centres undefined)	5.3	-4.8	-3.6	4882	2.4	11.8
COc1ccc(-c2nnc3n2N=C(C)CS3)cc1	?	-2.3	-1.8	23552*	-1.3	-1.1
COc1ccc(C(=O)NC(Cc2c[nH]c3ccccc23)C(=O)O)cc1 (centres undefined)	-1.1	0.6	-5.6	4011	-3.2	?
COc1ccc(S(=O)(=O)N2CCCCCC2)cc1	0.0	0.0	1.9	22702*	-2.0	0.7

Screens deposited in PubChem BioAssay by several laboratories.
